Experimental data reported in publication PMC9838217, “Structure of SALL4 zinc finger domain reveals link between AT-rich DNA binding and Okihiro syndrome”.
Changes are numbered by the printed parent chain.

Columns and labels:
Test in all cases: HT-SELEX; high values mean tight binding
Conditions in all cases: protein: recombinant; vector His6-GST; dsDNA, one strand shown
SALL4 ZFC4 WT (HT-SELEX) = molecular target: T1, SALL4 ZFC4 WT (HT-SELEX) (Mus musculus, UniProt Q8BX22 870-940)
T1 sequence: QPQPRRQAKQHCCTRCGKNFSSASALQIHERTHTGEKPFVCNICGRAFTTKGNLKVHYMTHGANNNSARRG
Method in brief: (§1)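 In triplicate selections of up to 6 cycles, purified recombinant mouse SALL4 zinc finger cluster 4 (residues 870–940, 1 µg) was incubated 10 min at room temperature with library DNA (1.5 µg, then 200 ng) in 100 µl of 10 mM Tris–HCl pH 7.5, 50 mM NaCl, poly(dI-dC) and DTT, and complexes were captured on Ni2+ beads, washed and PCR-amplified. Sequencing was done on MiSeq with scanning for 6-mers. The binding signal is each canonical k-mer's read fraction, reported as fold change against the initial random library.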

[1] = molecular target: T2, SALL4 ZFC4 R900W (HT-SELEX) (Mus musculus, UniProt Q8BX22 870-940, R900W)
T2 sequence: T1 sequence with R31W
Method in brief: as §1

[2] = molecular target: T3, SALL4 ZFC4 G921D (HT-SELEX) (Mus musculus, UniProt Q8BX22 870-940, G921D)
T3 sequence: T1 sequence with G52D
Method in brief: as §1

ACAACT
binding signal (SALL4 ZFC4 WT (HT-SELEX)): 1.25 ± 0.0434 fold-change vs cycle 0 | binding signal [1]: 1.37 ± 0.0317 fold-change vs cycle 0 | binding signal [2]: 1.38 ± 0.0748 fold-change vs cycle 0

CTGACC
binding signal (SALL4 ZFC4 WT (HT-SELEX)): 0.426 ± 0.0325 fold-change vs cycle 0 | binding signal [1]: 0.52 ± 0.0363 fold-change vs cycle 0 | binding signal [2]: 0.621 ± 0.0521 fold-change vs cycle 0

ATACGG
binding signal (SALL4 ZFC4 WT (HT-SELEX)): 0.67 ± 0.0205 fold-change vs cycle 0 | binding signal [1]: 0.767 ± 0.0197 fold-change vs cycle 0 | binding signal [2]: 0.808 ± 0.0319 fold-change vs cycle 0

AGGAGC
binding signal (SALL4 ZFC4 WT (HT-SELEX)): 0.374 ± 0.0206 fold-change vs cycle 0 | binding signal [1]: 0.46 ± 0.0185 fold-change vs cycle 0 | binding signal [2]: 0.595 ± 0.0548 fold-change vs cycle 0

CGGATC
binding signal (SALL4 ZFC4 WT (HT-SELEX)): 0.362 ± 0.0382 fold-change vs cycle 0 | binding signal [1]: 0.438 ± 0.0155 fold-change vs cycle 0 | binding signal [2]: 0.571 ± 0.02 fold-change vs cycle 0

CGTTAG
binding signal (SALL4 ZFC4 WT (HT-SELEX)): 0.723 ± 0.0258 fold-change vs cycle 0 | binding signal [1]: 0.82 ± 0.0289 fold-change vs cycle 0 | binding signal [2]: 0.902 ± 0.0446 fold-change vs cycle 0

AATTCG
binding signal (SALL4 ZFC4 WT (HT-SELEX)): 0.945 ± 0.024 fold-change vs cycle 0 | binding signal [1]: 1.008 ± 0.0043 fold-change vs cycle 0 | binding signal [2]: 1.07 ± 0.0346 fold-change vs cycle 0

AAGTCC
binding signal (SALL4 ZFC4 WT (HT-SELEX)): 0.762 ± 0.0144 fold-change vs cycle 0 | binding signal [1]: 0.863 ± 0.0347 fold-change vs cycle 0 | binding signal [2]: 0.936 ± 0.0256 fold-change vs cycle 0

AATATC
binding signal (SALL4 ZFC4 WT (HT-SELEX)): 2.49 ± 0.203 fold-change vs cycle 0 | binding signal [1]: 1.88 ± 0.0733 fold-change vs cycle 0 | binding signal [2]: 1.75 ± 0.14 fold-change vs cycle 0

CGGTTA
binding signal (SALL4 ZFC4 WT (HT-SELEX)): 0.677 ± 0.0447 fold-change vs cycle 0 | binding signal [1]: 0.748 ± 0.0385 fold-change vs cycle 0 | binding signal [2]: 0.801 ± 0.0326 fold-change vs cycle 0

TTTAAA
binding signal (SALL4 ZFC4 WT (HT-SELEX)): 2.46 ± 0.106 fold-change vs cycle 0 | binding signal [1]: 2.33 ± 0.125 fold-change vs cycle 0 | binding signal [2]: 2.04 ± 0.174 fold-change vs cycle 0

ATAGTG
binding signal (SALL4 ZFC4 WT (HT-SELEX)): 1.28 ± 0.0269 fold-change vs cycle 0 | binding signal [1]: 1.33 ± 0.0375 fold-change vs cycle 0 | binding signal [2]: 1.31 ± 0.0797 fold-change vs cycle 0

CAATGG
binding signal (SALL4 ZFC4 WT (HT-SELEX)): 0.767 ± 0.067 fold-change vs cycle 0 | binding signal [1]: 0.849 ± 0.0267 fold-change vs cycle 0 | binding signal [2]: 0.923 ± 0.0362 fold-change vs cycle 0

TATACA
binding signal (SALL4 ZFC4 WT (HT-SELEX)): 2.08 ± 0.107 fold-change vs cycle 0 | binding signal [1]: 1.99 ± 0.114 fold-change vs cycle 0 | binding signal [2]: 1.77 ± 0.145 fold-change vs cycle 0

CATGGG
binding signal (SALL4 ZFC4 WT (HT-SELEX)): 0.477 ± 0.0485 fold-change vs cycle 0 | binding signal [1]: 0.543 ± 0.0349 fold-change vs cycle 0 | binding signal [2]: 0.645 ± 0.0616 fold-change vs cycle 0

AACGAC
binding signal (SALL4 ZFC4 WT (HT-SELEX)): 0.568 ± 0.0525 fold-change vs cycle 0 | binding signal [1]: 0.668 ± 0.0478 fold-change vs cycle 0 | binding signal [2]: 0.771 ± 0.0138 fold-change vs cycle 0

CTTAAA
binding signal (SALL4 ZFC4 WT (HT-SELEX)): 1.73 ± 0.0848 fold-change vs cycle 0 | binding signal [1]: 1.87 ± 0.112 fold-change vs cycle 0 | binding signal [2]: 1.65 ± 0.165 fold-change vs cycle 0

AGTTCC
binding signal (SALL4 ZFC4 WT (HT-SELEX)): 0.848 ± 0.0309 fold-change vs cycle 0 | binding signal [1]: 0.972 ± 0.0535 fold-change vs cycle 0 | binding signal [2]: 0.98 ± 0.0319 fold-change vs cycle 0

AACCTC
binding signal (SALL4 ZFC4 WT (HT-SELEX)): 0.87 ± 0.0372 fold-change vs cycle 0 | binding signal [1]: 0.961 ± 0.043 fold-change vs cycle 0 | binding signal [2]: 1.02 ± 0.0516 fold-change vs cycle 0

AAACTT
binding signal (SALL4 ZFC4 WT (HT-SELEX)): 1.81 ± 0.119 fold-change vs cycle 0 | binding signal [1]: 1.89 ± 0.128 fold-change vs cycle 0 | binding signal [2]: 1.68 ± 0.174 fold-change vs cycle 0

CCAACG
binding signal (SALL4 ZFC4 WT (HT-SELEX)): 0.347 ± 0.0246 fold-change vs cycle 0 | binding signal [1]: 0.388 ± 0.0249 fold-change vs cycle 0 | binding signal [2]: 0.505 ± 0.0781 fold-change vs cycle 0

AAATTC
binding signal (SALL4 ZFC4 WT (HT-SELEX)): 1.76 ± 0.142 fold-change vs cycle 0 | binding signal [1]: 1.66 ± 0.0813 fold-change vs cycle 0 | binding signal [2]: 1.58 ± 0.109 fold-change vs cycle 0

ACAATG
binding signal (SALL4 ZFC4 WT (HT-SELEX)): 1.23 ± 0.0338 fold-change vs cycle 0 | binding signal [1]: 1.34 ± 0.0389 fold-change vs cycle 0 | binding signal [2]: 1.32 ± 0.0407 fold-change vs cycle 0

AAGCAG
binding signal (SALL4 ZFC4 WT (HT-SELEX)): 0.683 ± 0.026 fold-change vs cycle 0 | binding signal [1]: 0.821 ± 0.0507 fold-change vs cycle 0 | binding signal [2]: 0.85 ± 0.0183 fold-change vs cycle 0

GGAGTA
binding signal (SALL4 ZFC4 WT (HT-SELEX)): 0.898 ± 0.0231 fold-change vs cycle 0 | binding signal [1]: 0.991 ± 0.0565 fold-change vs cycle 0 | binding signal [2]: 1.01 ± 0.0114 fold-change vs cycle 0

CATACG
binding signal (SALL4 ZFC4 WT (HT-SELEX)): 0.727 ± 0.0223 fold-change vs cycle 0 | binding signal [1]: 0.792 ± 0.0487 fold-change vs cycle 0 | binding signal [2]: 0.858 ± 0.0517 fold-change vs cycle 0

AAAATC
binding signal (SALL4 ZFC4 WT (HT-SELEX)): 1.66 ± 0.102 fold-change vs cycle 0 | binding signal [1]: 1.58 ± 0.0564 fold-change vs cycle 0 | binding signal [2]: 1.53 ± 0.0679 fold-change vs cycle 0

AATCGC
binding signal (SALL4 ZFC4 WT (HT-SELEX)): 0.437 ± 0.0162 fold-change vs cycle 0 | binding signal [1]: 0.483 ± 0.0175 fold-change vs cycle 0 | binding signal [2]: 0.628 ± 0.0598 fold-change vs cycle 0

AGGTTA
binding signal (SALL4 ZFC4 WT (HT-SELEX)): 1.49 ± 0.0813 fold-change vs cycle 0 | binding signal [1]: 1.57 ± 0.127 fold-change vs cycle 0 | binding signal [2]: 1.44 ± 0.162 fold-change vs cycle 0

CCAGAG
binding signal (SALL4 ZFC4 WT (HT-SELEX)): 0.463 ± 0.0303 fold-change vs cycle 0 | binding signal [1]: 0.544 ± 0.0428 fold-change vs cycle 0 | binding signal [2]: 0.625 ± 0.0553 fold-change vs cycle 0

CCTACC
binding signal (SALL4 ZFC4 WT (HT-SELEX)): 0.45 ± 0.0245 fold-change vs cycle 0 | binding signal [1]: 0.53 ± 0.00975 fold-change vs cycle 0 | binding signal [2]: 0.625 ± 0.0741 fold-change vs cycle 0

ACAAGC
binding signal (SALL4 ZFC4 WT (HT-SELEX)): 0.616 ± 0.0453 fold-change vs cycle 0 | binding signal [1]: 0.707 ± 0.0111 fold-change vs cycle 0 | binding signal [2]: 0.798 ± 0.0212 fold-change vs cycle 0

ATCCCA
binding signal (SALL4 ZFC4 WT (HT-SELEX)): 0.89 ± 0.0366 fold-change vs cycle 0 | binding signal [1]: 0.976 ± 0.0258 fold-change vs cycle 0 | binding signal [2]: 0.979 ± 0.0303 fold-change vs cycle 0

TATTCA
binding signal (SALL4 ZFC4 WT (HT-SELEX)): 2.4 ± 0.138 fold-change vs cycle 0 | binding signal [1]: 2.03 ± 0.0979 fold-change vs cycle 0 | binding signal [2]: 1.83 ± 0.191 fold-change vs cycle 0

ATTCCA
binding signal (SALL4 ZFC4 WT (HT-SELEX)): 1.45 ± 0.0836 fold-change vs cycle 0 | binding signal [1]: 1.44 ± 0.0779 fold-change vs cycle 0 | binding signal [2]: 1.38 ± 0.106 fold-change vs cycle 0

ATTTCG
binding signal (SALL4 ZFC4 WT (HT-SELEX)): 1.02 ± 0.0756 fold-change vs cycle 0 | binding signal [1]: 0.985 ± 0.0219 fold-change vs cycle 0 | binding signal [2]: 1.06 ± 0.0262 fold-change vs cycle 0
